Assay outcomes: PubChem, Broad Institute
Tg IFNy HTS = T. gondii growth inhibition with IFN-gamma, primary screen, cell-based; activity change, negative = inhibition, % (concentration not given with the values); 69,000 compounds, 3.8% hits; Toxoplasma gondii growth in IFN-gamma-treated host cells; stronger effect = lower value; in the data active = activity change below about -70%, passing the limit was not always enough;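 note: host cells are HeLa cells infected with Toxoplasma gondii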
* = called active by the depositor; i = inactive; ! = not active in a repeat. Only a selection was taken, and hits are over-represented in it overall.

SMILES	Tg IFNy HTS
NC(=O)c1ccc(C(F)(F)F)nc1N1C[C@H]2C[C@H](O)[C@@H](O)C[C@H]2C1	4
CCOCC1CC2OCCN(C(=O)NCc3cccnc3)C2C1 (stereo unspecified)	95
CCNC(=O)c1nc(Nc2ccc(CC)cc2)c2ccccc2n1	-49
COc1ccc(OC)c(Nc2ncnc3ccc(Br)cc23)c1	-47
CC(=O)N1C(=O)C2(N=C(N)NC(Nc3cccc(C(F)(F)F)c3)=N2)c2ccccc21 (stereo unspecified)	12
CO/N=C1\CC(C)(C)Cc2c(-c3ccn(C(=O)c4cccs4)n3)sc(SC)c21	-76*
CC1=C(C(=O)NCCOc2ccc(F)cc2)C(c2cccnc2)NC(=O)N1 (stereo unspecified)	-4
COc1cc2cc(C)c(SCC(=O)N3CC(=O)Nc4ccccc43)nc2cc1OC	9
CCOC(=O)N1CCC(N2CC(=O)N(CC3CCOCC3)CC(OCc3ccccn3)C2)CC1 (stereo unspecified)	-6
CCn1nnc2c1C(COCCN(C)C)CN(CC1CC1)C2 (stereo unspecified)	199
COc1ccc(CC(=O)N2CCC3(CC2)Nc2cc(OC)ccc2-n2cccc23)cc1	51
Cn1ccnc1-c1nc(NCCN2CCOCC2)ncc1-c1cccs1	5
Cc1nc(-c2ccc(Cl)cc2)sc1CCNC(=O)COc1ccccc1F	17
CC1CCCN(C(=O)c2nc(-c3ccc(Cl)cc3)n3c2CCCCC3)C1 (stereo unspecified)	-97*
Cc1ccc(C(=O)Nc2ccc(CN3CCN(C)CC3)c(C(F)(F)F)c2)cc1C#Cc1cnc2cccnn12	-79*
CCCCCCCCCCCCCCCC[n+]1ccccc1	-91*
Cc1oc2c(F)c(F)c(F)c(F)c2c1C(N)=O	16
O=C(OCC#CCSc1nnnn1-c1ccc(Cl)cc1)c1ccco1	-17
O=C(C(=O)N1CCC(c2cc(Cc3ccccc3)[nH]n2)CC1)c1ccco1	-4
COc1ccc(-c2nc3c(s2)CN(C(=O)Nc2cc(C)ccc2C)CC3)cc1	78
Cn1c(CNC(=O)c2ccc(Cl)cc2Cl)cc2ccccc21	34
CCOC(=O)c1sc(SC)c(C#N)c1N	-17
N#Cc1cccc(C(=O)N2CCc3ncc(Cn4cccn4)n3CC2)c1	4
COc1ccccc1C(=O)N1CCC2(CC1)Nc1ccc(Cl)cc1-n1cccc12	62
Cc1ccc(-c2nc(C)c(CCNC(=O)c3ccccc3)s2)cc1	i
SMILES	Tg IFNy HTS
Clc1ccc2c(c1)N=C(N1CCNCC1)c1ccccc1N2	-58
Cn1nccc1-c1cc(C(=O)Nc2nc(-c3ccccn3)cs2)c2ccccc2n1	-101*
Cc1nc(C)c(C(=O)N2CCC(C(=O)N3CCCCCC3)C2)o1 (stereo unspecified)	-11
CCOc1cccc(C2c3[nH]c4ccccc4c3CCN2C(=O)c2ccc(F)cc2)c1 (stereo unspecified)	-98*
CCCc1nc(NCc2cc(-c3ccccc3)n[nH]2)c2cnn(C)c2n1	-83*
Cc1ccc(CN2CC[C@@H]3[C@@H]2CCN3C(=O)c2cnn(C)c2)s1	-12
Clc1ccc(-c2nc(NCc3ccc4c(c3)OCO4)ncc2-c2ncc[nH]2)cc1	-106*
O=C(NCCc1csc(-c2cccc(F)c2)n1)C(=O)Nc1ccc(F)cc1	-37
CC(C)CC(NC(=O)c1cccc(Cl)c1)C(=O)O (stereo unspecified)	-35
COc1ccc(CNC(=O)c2c(O)c3cccnc3[nH]c2=O)cc1OC	117
O=c1c(-c2ccc(O)cc2)coc2cc(O)cc(O)c12	80
Cc1nc(SCC(=O)OCN2C(=O)c3ccccc3C2=O)n[nH]1	8
Cc1cccc(Cc2c(C)oc3c(c(N)nn3-c3nc4ccccc4s3)c2=O)c1	164
CCCCN(CC)C(=O)c1ncn2c1CN(CC1CC1)S(=O)(=O)c1ccccc1-2	0
FC(F)(F)C1(c2n[nH]c(Cc3ccccc3)n2)CC1	-7
COc1ccc2[nH]c(C)c(C(=O)NCc3cc(Cl)c4c(c3)OCCCO4)c2c1	-85*
COc1ccc(-c2c(C#N)c(C(C)=O)[nH]c(=O)c2C#N)cc1	39
C[C@H](NC(=O)C[C@H]1C=C[C@H](NC(=O)c2cccnc2)[C@H](CO)O1)c1ccccc1	-18
Cc1cccc(NC(=O)C2C(c3ccccc3)=C2c2ccccc2)c1	4
CCOc1ccc(CC(=O)NCCc2sc(-c3ccc(F)cc3)nc2C)cc1	-93*
CN(C(=O)c1ccc(-n2cccc2)cc1)C1Cc2ccccc2C1	15
COc1ccccc1OCC(=O)NCCc1sc(-c2ccc(F)cc2)nc1C	6
O=C(c1ccc2cccnc2c1O)N1CCCC(CCc2ccc(F)cc2)C1 (stereo unspecified)	-81*
CCN(CC)C(=O)c1cc(=O)n(CC(=O)Nc2ccc(Br)cc2)c2ccccc12	5
